Laboratory results published in PubChem BioAssay AID1259341 (Broad Institute, 2017).
Active and inactive are the calls of the source.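 The calls were made as follows: active = activity change under -35% in any replicate well, with more than 20 beads read in that well; inactive = the rest.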

molecular target: Caspase recruitment domain-containing protein 9 (Homo sapiens) + E3 ubiquitin-protein ligase TRIM62 (Homo sapiens) (UniProt Q9H257+Q9BVG3); experiment: CARD9/TRIM62 protein interaction inhibitors – cell lysate, HEK293FT lysates, Luminex bead ELISA, primary screen (AID 1259341); conditions: PE fluorescence, stronger effect = lower value, concentration not given here;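 also: PE anti-Flag signal of Flag-CARD9 captured by myc-TRIM62 beads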
Sequence (Q9BVG3 whole entry, looked up, the tested form may be a part): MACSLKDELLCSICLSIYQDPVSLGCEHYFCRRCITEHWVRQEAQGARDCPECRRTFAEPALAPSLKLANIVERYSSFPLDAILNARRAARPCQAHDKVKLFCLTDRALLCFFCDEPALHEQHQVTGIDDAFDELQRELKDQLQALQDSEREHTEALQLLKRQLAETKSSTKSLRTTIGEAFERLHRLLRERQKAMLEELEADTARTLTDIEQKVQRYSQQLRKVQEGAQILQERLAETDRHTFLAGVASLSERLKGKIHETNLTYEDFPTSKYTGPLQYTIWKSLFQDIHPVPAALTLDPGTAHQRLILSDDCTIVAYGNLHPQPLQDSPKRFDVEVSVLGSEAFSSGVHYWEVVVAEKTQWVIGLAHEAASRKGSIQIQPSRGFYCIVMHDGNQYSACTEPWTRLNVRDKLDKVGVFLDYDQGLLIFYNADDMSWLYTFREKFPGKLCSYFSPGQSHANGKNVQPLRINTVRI
Sequence (Q9H257 whole entry, looked up, the tested form may be a part): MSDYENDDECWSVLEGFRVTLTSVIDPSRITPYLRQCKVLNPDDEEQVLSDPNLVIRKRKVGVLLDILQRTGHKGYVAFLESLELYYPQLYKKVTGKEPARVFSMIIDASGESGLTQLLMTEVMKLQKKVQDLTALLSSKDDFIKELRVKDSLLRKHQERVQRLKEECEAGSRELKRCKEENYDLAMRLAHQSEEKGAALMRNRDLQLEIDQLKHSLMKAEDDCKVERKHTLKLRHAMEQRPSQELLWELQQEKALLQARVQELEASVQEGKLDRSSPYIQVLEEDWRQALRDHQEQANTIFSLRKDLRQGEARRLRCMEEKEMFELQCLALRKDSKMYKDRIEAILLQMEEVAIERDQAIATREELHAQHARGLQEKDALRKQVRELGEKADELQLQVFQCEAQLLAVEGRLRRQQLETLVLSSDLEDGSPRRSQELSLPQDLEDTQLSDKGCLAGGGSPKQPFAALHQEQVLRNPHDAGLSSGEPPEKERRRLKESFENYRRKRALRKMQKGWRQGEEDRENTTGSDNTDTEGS

SMILES | activity change, negative = inhibition
Cc1ccc(S(=O)(=O)Nc2ccc3c(c2)C(=O)N([C@H](C)CO)C[C@H](C)[C@@H](CN(C)CC2CCCCC2)OCCCC[C@H](C)O3)cc1 | 4.51% (inactive)
CCCN1CCCn2nc(CNC(=O)[C@H]3CC[C@@H](N)C3)cc2C1 | -7.32% (inactive)
Cc1nc2ccccc2nc1CSCc1ccco1 | 1.2% (inactive)
On1c(-c2ccco2)nc2c1CCc1nonc1-2 | -2.2% (inactive)
COc1ccc(-c2nnc(-c3nc(Nc4ccc(NC(C)=O)cc4)c4ccccc4n3)o2)cc1 | 9.87% (inactive)
O=S(=O)(Nc1nccs1)c1ccc(-n2cccc2)cc1 | 3.9% (inactive)
COC[C@]1(O)CCN(C(=O)CCN(C)S(C)(=O)=O)CC1(C)C | -0.387% (inactive)
COc1ccc(N2CC3=C(N2)c2ccccc2CC3)cc1 | 25.5% (inactive)
O=C(COC(=O)c1cc(-c2ccco2)nc2ccccc12)NCc1ccccc1 | -1.75% (inactive)
CCc1oc2ccccc2c1C(=O)CCN1CCCCC1 | 2.4% (inactive)
O=C(CCc1nc(-c2ccccc2)no1)NCC1CNCCOC1 (stereo unspecified) | 18.6% (inactive)
COc1ccc(S(=O)(=O)N2CCN(C(=O)c3cc4c(s3)CCC4)CC2)cc1 | 0.552% (inactive)
CC1=CCC(C(=O)O)C(C(=O)NC2CCCCC2)C1 (stereo unspecified) | -6.81% (inactive)
COc1ccc(-c2nc(C)c(C(C)=O)n2O)cc1OC | -2.22% (inactive)
COc1ccc(S(=O)(=O)c2ccccc2)cc1NS(=O)(=O)c1cccc(C(=O)O)c1 | -0.344% (inactive)
Cc1ccc(C(=O)Nc2cnc(N3CCC(C(N)=O)(N4CCCCC4)CC3)c(C(=O)O)c2)cc1 | -51.3% (active)
O=C(O)C(c1ccccc1)C(c1ccccc1)c1ccccc1 (stereo unspecified) | 6.86% (inactive)
CCOc1cc2c(C#N)c(N3CCNCC3)nc(N)c2c(N)n1 | -2.85% (inactive)

SMILES | activity change, negative = inhibition
C[C@H](CO)N1C[C@H](C)[C@@H](CN(C)C(=O)C2CCCCC2)OCCCC[C@H](C)Oc2ccc(NS(=O)(=O)c3ccc(Cl)cc3)cc2C1=O | 8.52% (inactive)
Cc1c(C(=O)OCC2CCCO2)[nH]c2c1C(=O)CC(c1ccco1)C2 (stereo unspecified) | -1.75% (inactive)
C[n+]1cccc2cccc(O)c21 | -2.89% (inactive)
COc1c(C(=O)O)csc1Br | -20.4% (inactive)
CC1(C)Cc2c(c(N3CCOCC3)nc3sc(C(=O)NCc4ccco4)c(N)c23)CO1 | -2.46% (inactive)
Cc1cccc(NC(=O)Cc2coc3ccc4ccccc4c23)n1 | -0.738% (inactive)
Cc1cc(C(=O)NCc2ccco2)on1 | -1% (inactive)
Cc1ccc(C2CC(=O)C3=C(C2)Nc2ccccc2NC3c2cccnc2)cc1 (stereo unspecified) | -0.28% (inactive)
Nc1ccc2ncccc2c1N | 1.19% (inactive)
C[C@H](CO)N1C[C@H](C)[C@@H](CN(C)CC2CCCCC2)OCCCC[C@H](C)Oc2ccc(NS(=O)(=O)c3ccc(F)cc3)cc2C1=O | -12.1% (inactive)
C[C@H](CO)N1C[C@H](C)[C@@H](CN(C)C(=O)C2CCCCC2)OCCCC[C@H](C)Oc2ccc(NS(=O)(=O)c3cn(C)cn3)cc2C1=O | -7.17% (inactive)
Clc1ccc2nc(CN3CCCCCC3)cn2c1 | 5.28% (inactive)
Nc1cc2c(cc1-n1cccc1)OCCO2 | 4.12% (inactive)
COc1ccc(CNC(=O)c2nc(Nc3ccc(C)cc3)c3ccccc3n2)cc1 | -5.2% (inactive)
CCc1nccn1CCC(=O)N1C[C@H](CO)C[C@H](CN2CCCC2)C1 | 4.55% (inactive)
C[C@H](CO)N1C[C@H](C)[C@@H](CN(C)CC2CCCCC2)OCCCC[C@H](C)Oc2ccc(NS(=O)(=O)c3ccc(Cl)cc3)cc2C1=O | 8.08% (inactive)
Cc1occc1C(=O)NCc1cccc(CNC(=O)c2ccoc2C)c1 | 3.25% (inactive)
O=C(O)c1ccccc1/C=N/NC(=O)c1cc(-c2ccco2)nc2ccccc12 | -9.37% (inactive)
